Screens (PubChem BioAssay)
PrPC surface inh: cell surface PrPC inhibition, primary TR-FRET screen | TR-FRET read-out | inhibition, % at 13.8 µM | actives 0.43% (n = 370,000) | P04156; in the data active = inhibition above about 24%; note: 0% = median of the test wells and 100% = reference compound wells
PfHsp40 yeast: rescue of PfHsp40-mediated yeast toxicity. AID 504582. growth rescue, % at 12.5 µM. actives 0.68% (n = 340,000). S. cerevisiae expressing PfHsp40, growth rescue, ATP luminescence; in the data active = growth rescue above about 28%, passing the limit was not always enough;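 note: yeast W303a lacking pdr1 and pdr3 grown in galactose medium; growth measured after three days at 30 °C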
Mtb FBA inh: inhibitors of M. tuberculosis fructose-bisphosphate aldolase | actives 2.3% (n = 360,000) | AID 588726 | inhibition, % at 1 µM | P9WQA3 | purified M. tuberculosis FBA, fluorescence read-out;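 note: 0% = vehicle and 100% = reference inhibitor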
Target sequence (P9WQA3 whole entry, looked up): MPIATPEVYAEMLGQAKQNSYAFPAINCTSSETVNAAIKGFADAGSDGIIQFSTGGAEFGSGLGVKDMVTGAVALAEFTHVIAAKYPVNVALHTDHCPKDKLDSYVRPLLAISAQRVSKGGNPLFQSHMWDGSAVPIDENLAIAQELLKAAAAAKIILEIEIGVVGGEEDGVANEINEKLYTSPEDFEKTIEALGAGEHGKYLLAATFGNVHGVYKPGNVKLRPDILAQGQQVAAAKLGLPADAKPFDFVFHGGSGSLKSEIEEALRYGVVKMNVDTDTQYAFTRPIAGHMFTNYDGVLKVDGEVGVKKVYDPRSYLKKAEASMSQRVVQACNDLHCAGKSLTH
BJeLR viability: BJeLR cell viability loss | BJeLR (HRASV12) viability, CellTiter-Glo ATP luminescence, 48 h | actives 0.17% (n = 300,000) | inhibition, % (test concentration not listed); in the data active = inhibition above about 50%
GDH-TPI counter-1: counter-screen for M. tuberculosis FBA inhibitors: GDH-TPI coupled enzymes; GDH-TPI coupled enzyme counterscreen, NADH absorbance; inhibition, % at 4.8 µM; actives 1.2% (n = 360,000); in the data active = inhibition above about 30%;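 note: 0% = DMSO wells and 100% = wells lacking the enzyme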
PrP 5UTR inh: inhibition of PrP 5' UTR reporter expression; cell-based PrP 5' UTR mRNA reporter, plate reader; inhibition, % (concentration not given with the values); actives 0.35% (n = 340,000); AID 488862; in the data active = inhibition above about 52%; note: 0 = median of the neutral control wells
Mtb FBA confirm: confirmation of M. tuberculosis fructose-bisphosphate aldolase inhibitors; AID 651616; shares compounds with Mtb FBA inh; inhibition, % at 1 µM; purified M. tuberculosis FBA, fluorescence read-out; actives 78% (n = 5,600);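 note: 0% = vehicle wells and 100% = reference inhibitor wells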
GDH-TPI counter-2: GDH-TPI inhibition counter-screen for FBA inhibitors; inhibition, % at 1 µM; shares compounds with Mtb FBA inh; actives 81% (n = 5,600); GDH-TPI coupled enzyme counterscreen, fluorescence; in the data active = inhibition above about 10%
GDH-TPI DR: inhibits GDH-TPI coupling enzymes in dose response; actives 79% (n = 170); IC50, µM; shares compounds with Mtb FBA inh; GDH-TPI coupled enzyme assay, fluorescence, artifact counterscreen; call rule not given here
* marks the source's active call; other numbers are inactive results; . = no result shown; + = active, no number. Only some compounds are listed: those with a hit (about 4.5% of all), similar ones and a draw of the others. Cut-off read from the data, not from the text of the source, unless noted: active = inhibition above about 27%; inactive = the rest.

SMILES | PrPC surface inh | PfHsp40 yeast | Mtb FBA inh | BJeLR viability | GDH-TPI counter-1 | PrP 5UTR inh | Mtb FBA confirm | GDH-TPI counter-2 | others
COc1ccccc1-c1cc2nc(-c3ccccc3)cc(N3CCN(C(=O)c4ccoc4)CC3)n2n1 | 14 | . | 55* | . | 12 | . | 4 | 1
CCN(CC)CCCNC(=O)CCC(=O)Nc1ccc2nc(N3CCC(C)CC3)cc(C)c2c1 | -7 | 1 | 65* | 1 | -3 | . | 12 | -2 | GDH-TPI DR=1.3*
CCCNc1c(NS(=O)(=O)c2cccs2)c(=O)oc2ccccc12 | -7 | 1 | 2 | 5 | 3 | -11 | . | .
COc1ccccc1NC(=O)NNC(=O)c1cc2ccccc2cc1O | 0 | 8 | 21 | -17 | 7 | -19 | . | .
COc1cccc(-c2nc(-c3ccc4c(c3)NC(=O)CO4)cs2)c1 | -14 | 1 | 0 | 7 | -5 | -36 | . | .
O=[N+]([O-])c1cccc(/C=N/n2cnnc2)c1O | -3 | -1 | -10 | -8 | 10 | -4 | . | .
O=S1(=O)c2c(NCc3ccco3)cccc2Oc2ccccc2CN1Cc1cn(Cc2ccc(F)cc2)nn1 | 2 | . | . | . | . | . | . | .
CCCC(NC(=O)Cc1c(C)c2c(cc(C)c3c(C)coc32)oc1=O)C(=O)O (stereo not given) | 3 | -1 | 55* | 2 | 1 | -26 | -24 | -17
Cc1coc2c1c(C)cc1oc(=O)c(CC(=O)NCCCN3CCCC3=O)c(C)c12 | -7 | -2 | 66* | -2 | 21 | -24 | 13 | 0 | GDH-TPI DR=2.3*
CNC(=S)N/N=C/c1ccc(-c2ccc(C(=O)O)cc2)o1 | -7 | -1 | 41* | 52* | 53* | 9 | + | +
Nc1ccccc1C(=O)NCCCN1CCN(c2cccc(Cl)c2)CC1 | 0 | 1 | 54* | -3 | 1 | 5 | 69* | 72*
Cc1ccc2nc(-c3ccc(NC(=S)NCCC(C)C)cc3)sc2c1 | 0 | -1 | 27 | -2 | 21 | -144 | . | .
CCN1CCCCC(NC(=O)c2ccccc2)C1=O (stereo not given) | 8 | . | . | . | . | . | . | .
CN1/C(=C\C=N\O)C(C)(C)c2ccccc21 | 6 | 0 | 0 | 4 | -5 | -18 | . | .
O=C(CCN1C(=O)c2ccccc2C1=O)NC(=S)Nc1ccccc1 | 3 | 0 | 0 | 15 | 2 | -16 | . | .
COc1ccc(C2Nc3ccccc3C(=O)N2c2ccccc2)cc1CN1CCOCC1 (stereo not given) | -3 | 0 | 45* | . | 9 | -26 | 0 | -5
CCCn1c(SCC(=O)Nc2c(C)cccc2CC)nnc1C(C)C | 0 | -1 | 39* | -2 | 4 | -4 | 118* | 111*
Cc1ccc(C2C(=O)c3ccccc3C2=O)cc1 | -9 | 0 | -2 | 15 | 4 | -8 | . | .
CC1(C(=O)Nc2ccc3ccccc3c2)CCC(=O)N1CCOc1ccccc1 (stereo not given) | -5 | . | 3 | . | . | . | . | .
Cc1c(C)c2ccc(OCC(=O)NCCN3CCOCC3)cc2oc1=O | 2 | 0 | 97* | -4 | 6 | -8 | -6 | -3
CCOC(=O)c1c(C)n(CCO)c2ccc(O)cc12 | -1 | 1 | -1 | 9 | 8 | -20 | . | .
CC(=O)c1cc(-c2cnn(Cc3ccccc3)c2)c(=O)n2c1CCC2 | 6 | . | . | . | . | . | . | .
COC(=O)c1ccc(-c2ccc(CNCC(O)c3ccccc3)o2)cc1 (stereo not given) | -1 | 0 | 36* | 3 | 14 | -15 | 126* | 106*
CCCCCCCC[n+]1cccc2c3ccccc3ccc21 | 6 | -1 | 67* | 34 | -3 | 8 | 65* | 42*
Cc1ccc(Cn2cc(CN3[C@H](Cc4ccccc4)COc4cc(Br)ccc4S3(=O)=O)nn2)cc1 | -8 | . | . | . | . | . | . | .
SMILES | PrPC surface inh | PfHsp40 yeast | Mtb FBA inh | BJeLR viability | GDH-TPI counter-1 | PrP 5UTR inh | Mtb FBA confirm | GDH-TPI counter-2 | others
CN1CCN(c2cc(-c3ccccc3)nc3cc(-c4ccc(F)cc4)nn23)CC1 | -12 | 4 | 26 | 4 | 3 | -4 | . | .
CCC(C)Sc1ccc(-c2nc3cnccn3c2NC2CCCCC2)cc1 (stereo not given) | 2 | 1 | 29* | 0 | 12 | -14 | 67* | 57*
CCS(=O)(=O)Nc1ccc(C2=NN(S(C)(=O)=O)C(c3cccs3)C2)cc1 (stereo not given) | -1 | -1 | 93* | -19 | 0 | -48 | 57* | 45*
COc1ccccc1CNC(=O)N1CCN(Cc2nc3ccccc3c(=O)[nH]2)CC1 | -8 | . | . | . | . | . | . | .
COc1cccc(OCc2cc(C3Nc4ccccc4C(=O)N3Cc3ccco3)ccc2OC)c1 (stereo not given) | 0 | 2 | 13 | 2 | 3 | -8 | . | .
CCOC(=O)C1CCCN(C(=O)c2cc3c(=O)n4ccccc4nc3s2)C1 (stereo not given) | 0 | 21 | 63* | -7 | 16 | 4 | 10 | -7
CC1(C(=O)N(CC(=O)NC2CCCC2)C2CCCC2)CC(=O)N=C2C=CC=CN21 (stereo not given) | -4 | 0 | 110* | 3 | 25 | -24 | -1 | -5
CCOC(=O)[C@@H]1[C@H]2COc3cc(OC)ccc3[C@@H]2N2C(=O)N(c3ccc(C(F)(F)F)cc3)C(=O)[C@@]12C | 3 | 3 | 4 | 2 | 4 | -7 | . | .
CC(C)CN1Cc2cc(-c3ccccc3)ccc2-n2nncc2C1 | -2 | . | 31* | . | . | . | + | +
O=C(c1cc(-c2ccco2)nc2ccccc12)N1CCCC(C(F)(F)F)C1 (stereo not given) | -6 | -1 | 102* | . | 2 | -15 | + | +
CCN(CC)c1ccc2cc(C#N)c(=O)oc2c1 | -7 | 0 | -5 | 2 | -3 | -5 | . | .
COC(=O)c1ccccc1NC(=O)N1CCCC1 | -5 | -1 | 28* | . | 4 | -17 | 102* | 83*
Cc1cccc(Oc2nc3ccccn3c(=O)c2/C=C(\C#N)C(=O)NC2CCS(=O)(=O)C2)c1C (stereo not given) | 2 | -3 | 51* | 5 | 8 | -15 | 107* | 80*
O=C(COC(=O)COc1ccccc1)Nc1ccc(S(=O)(=O)N2CCOCC2)cc1 | 5 | -1 | 5 | 1 | 6 | 0 | . | .
COC(=O)c1c(NC(=O)C2C3CCC(O3)C2C(=O)O)sc2c1CCCCCC2 (stereo not given) | 5 | 2 | 61* | -1 | 6 | -22 | 95* | 78*
